Assay outcomes as filed in PubChem BioAssay.
uPA surface inh: inhibitors of cell surface uPA generation. cell surface uPA generation assay, qHTS. Potency, µM (top dose mostly 38.3 µM), most hits filed as inhibitors. actives 0.31% (n = 330,000). AID 540303; active = well fitted inhibition curve with a large enough effect; inconclusive = small, poorly fitted or top-dose-only effect; inactive = no such curve, though single readings can be large or run the other way; tested in mouse RAW 264.7 cells; note: nearly all actives have a fitted effect of over 55% in size
RGS4 inhibitor: human RGS4 inhibition; P49798; Potency, µM (doses to about 114 µM), most hits filed as inhibitors; actives 0.039% (n = 390,000); Transcreener GDP fluorescence polarization, RGS4-accelerated GTP hydrolysis; active = well fitted inhibition curve with a large enough effect; inconclusive = small, poorly fitted or top-dose-only effect; inactive = no such curve, though single readings can be large or run the other way; note: nearly all actives have a fitted effect of over 75% in size
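MLSMR compounds (23 nl, pin-transferred) preincubated 10 min at room temperature with a 500nM (2x) first reagent, then RGS4 at 900nM (2x) plus Transcreener GDP mix added; fluorescence polarization (620/688 nm) read before and after 90 min at 30 °C.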
D3 ag: agonists of human D3 dopamine receptor; P35462; D3R DiscoveRx beta-arrestin cells, luminescence, 90 min; max activation, %; actives 0.58% (n = 410,000); in the data active = max activation above about 30%
Target sequence (P35462 whole entry, looked up): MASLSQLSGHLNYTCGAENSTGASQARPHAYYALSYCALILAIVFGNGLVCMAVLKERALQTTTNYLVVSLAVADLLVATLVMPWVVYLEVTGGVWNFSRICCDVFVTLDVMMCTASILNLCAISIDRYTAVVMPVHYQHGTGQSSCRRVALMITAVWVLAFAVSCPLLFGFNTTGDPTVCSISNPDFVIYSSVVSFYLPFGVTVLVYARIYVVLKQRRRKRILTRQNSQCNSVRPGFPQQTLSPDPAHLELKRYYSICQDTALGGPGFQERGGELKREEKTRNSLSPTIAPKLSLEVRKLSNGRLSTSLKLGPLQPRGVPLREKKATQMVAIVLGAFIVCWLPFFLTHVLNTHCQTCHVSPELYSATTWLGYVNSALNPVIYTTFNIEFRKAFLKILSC
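Agonist mode: compounds and dopamine controls were applied to plated cells for 90 min at 37 degrees C after an overnight attachment at 1500 cells/well. Luminescent read-out followed 30 - 60 minutes at room temperature with DiscoveRx detection reagent.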
D3 antag: antagonists of human D3 dopamine receptor. P35462. D3R cells, DiscoveRx beta-arrestin luminescence, antagonist mode; active compounds read low. max response, negative = inhibition, %. actives 2.5% (n = 360,000); in the data active = max response below about -50%; inconclusive = no clear call, values can overlap the other calls
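Cells expressing the human receptor were seeded at 1500 cells/well, incubated overnight at 37 degrees C in 5% CO2, then exposed to library compounds with dopamine controls for 90 minutes at 37 degrees C before luminescent detection.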
A number is an active result; - = inactive; ? = inconclusive; . = not tested or not shown; [ ] = remark or other dose. Shown are actives, neighbours in structure and some others; about 3.1% of the full set was active somewhere.

SMILES	uPA surface inh	RGS4 inhibitor	D3 ag	D3 antag
CCCCn1c(=NC(=O)C(C)(C)Oc2ccc(Cl)cc2)c(C(=O)OCC)cc2c(=O)n3ccccc3nc21	.	-	-	.
O=C(CSc1nnc(NC(=O)c2ccccc2F)s1)NCc1ccco1	7.9µM	-	-	-
CCC(=O)c1ccccc1OCCN1CCN(CC)CC1	-	-	-	-
COc1ccc(NC(=O)COCc2cc(-c3ccco3)on2)cc1Cl	.	-	-	.
CCC(C)c1ccc(O)c(NC(=S)NC(=O)c2cccnc2)c1 (configuration not stated)	-	-	-	-63
O=C(Nc1nc2cc(Cl)ccc2s1)C1CCCN(S(=O)(=O)c2cccc3cccnc23)C1 (configuration not stated)	13µM	-	-	-
CC1(C)CC[C@]2(C(=O)O)CC[C@]3(C)C(=CC[C@@H]4[C@@]5(C)CC[C@H](O[C@@H]6O[C@H](C(=O)O)[C@@H](O)[C@H](O[C@@H]7OC[C@H](O)[C@H](O)[C@H]7O)[C@H]6O)C(C)(C)[C@@H]5CC[C@]43C)[C@@H]2C1	?	-	-	-62.8
COc1ccc(CN2CCc3ccc(NC(=O)CCc4ccccc4OC)cc3C2)c(O)c1	-	-	-	-
Cc1ccc(C(C)C)c(OCCNC(=O)c2cncc(Br)c2)c1	-	-	-	-52
CCc1nn(CC(=O)N2CCN(c3ccc(OC)cc3)CC2)c(=O)c2cc3occc3n12	-	-[11.4 µM]	34	-
Cc1ccc(NC(=O)C(Cc2ccccc2)NS(=O)(=O)c2ccc3c(c2)oc(=O)n3C)cc1F (configuration not stated)	.	-	-	.
O=C(Cn1nc(Cc2cccnc2)c2ccccc2c1=O)Nc1ccc2c(c1)OCO2	-	-	-	-
CCc1ccc(OCC(O)CN2CCC(CN3C(=O)c4cccc5cccc(c45)C3=O)CC2)cc1 (configuration not stated)	-	-	-	-
Cc1cc2[nH]c(=O)c(=O)[nH]c2cc1S(=O)(=O)Nc1ccc(OC(F)(F)F)cc1	.	-	-	.
Cc1ccc(C(OCCN(C)C)c2cccc(C(F)(F)F)c2)cc1 (configuration not stated)	-	-	-	-76
CC(=O)N[C@@H](C=O)[C@H](O)[C@H](O)[C@@H](O)CO	.	.	-	.
C/C(=C/c1oc2ccc(O)cc2c1[N+](=O)[O-])N(C)C	-	-[11.4 µM]	-	-
Cc1ccccc1C(NC(=O)C1CCN(Cc2ccc(Oc3ccccc3)cc2)CC1)c1ccsc1 (configuration not stated)	.	.	-	-56.3
CC(C)C[C@H]1CNC(=O)C(=O)N1C[C@H](C)NC(=O)Cc1ccccc1	-	-	-	-52
CCCCNCC#CCOc1cc(C)ccc1C(C)C	-	-	-	-52.0
COc1cc(/C=C/C(=O)c2ccc(NS(=O)(=O)c3ccc(C)cc3)cc2)cc(OC)c1O	-	-	-	-
COc1cc(CN2CCc3ccc(NC(=O)CCc4ccccc4OC)cc3C2)ccc1O	-	-	-	-62
O=C(CSc1ccc2c(c1)OCCO2)Nc1ccc2c(c1)OCO2	-	-	-	-
CC(=O)Oc1ccc2oc(/C=C/N(C)C)c([N+](=O)[O-])c2c1	-	-	-	-80
Clc1ccc(SCCCN2CCCCC2)cc1	-	-	-	-80
SMILES	uPA surface inh	RGS4 inhibitor	D3 ag	D3 antag
CCc1ccc(-n2c(=O)c3c4c(sc3n(CC(=O)N3CCCCC3CC)c2=O)CCC4)cc1 (configuration not stated)	.	-	-	.
COc1ccc(N2CCN(c3nc4ccc(C)cc4n4nnnc34)CC2)cc1	.	-	73	.
CCc1ccc(NC(=O)Cn2c(C(=O)OC)cc3oc(C)cc32)cc1	.	-	-	.
C=CCN1C(=O)S/C(=C/c2ccc(Sc3nc4ccccc4[nH]3)o2)C1=O	-	-	51	-
COc1ccc(C(=O)NCCN2CCN(C(=O)c3ccc(OC)cc3)CC2)cc1	-	-	-	-83
COc1ccccc1OC(C)C(=O)Nc1ccc(-c2nc3ccccc3s2)cc1 (configuration not stated)	.	-	-	.
CC(=O)Nc1cc(C(=O)NCc2ccc(C)cc2)ccc1Sc1ccc(C)cc1	.	-	-	.
COC(=O)C1=C(C(=O)OC)[C@@H]2N(Cc3ccccc3)c3ccccc3[C@@]23C[C@@H](C(=O)OC)N(C(=O)c2ccc(Br)cc2)C3=N1	?	-	-	-
Cc1ccc(C(C)C)c(OCCCNCc2cccnc2)c1	-	-	-	?
N#Cc1c(-c2ccccc2)nc(SCC(=O)Nc2ccccc2F)[nH]c1=O	-	-	-	-
C/C(=N/Nc1ccnc2cc(Cl)ccc12)c1ccc(O)cc1	?	-	-	-54
COc1ccc(CC(O)CC2c3c(cc4c(c3OC)OCO4)CCN2C)cc1 (configuration not stated)	-	-	-	-69
NNc1nc(-c2ccccc2Cl)nc2ccccc12	-	-	-	-92.1
Cc1cc(CCC(=O)O)c(C)cc1CCC(=O)O	-	-	-	-52
O=C(CCN1CCN(c2ccccc2)CC1)NNC(=O)Cc1ccccc1Cl	-	-	-	?
O=c1c2cc(N3CCOCC3)ccc2[nH]c(=S)n1CCCN1CCCC1	-	-	-	-73
CC(=O)c1ccc(Nc2c([N+](=O)[O-])ccc3nonc23)cc1	-	-	-	-
